The source of these data is PubChem BioAssay (NCI).

Where “and” joins values, the source holds several entries; their conditions need not be identical. Equal entries are not always repeated. Compounds without any hit were thinned out: in the full panel of roughly 83,000, 20% have a hit.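 Cell lines were cultured in 96-well plates, exposed to a single compound concentration, and assessed for percent growth 48 hours later.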 Calls of active or inactive are those of the source.

For one assay, the system named is HCC-2998 colon. Put plainly: NCI-60 one-dose screen, 48 h (100 = growth as untreated, 0 = no growth, -100 = all killed). As to conditions: 10 µM. How it is done:
Growth inhibition of the HCC-2998 human tumor cell line is measured as a screen for anti-cancer activity. Cells are grown in 96 well plates and exposed to the test compound for 48 hours. Compounds are tested at a single concentration, which is 10^-5 M for most compounds. The reported endpoint is percent growth (GI% or GIPRCNT), where numbers from 0 - 100% represent growth inhibition, and numbers from -100% - 0 represent cell death. For example, a value of 40 represents 60% growth inhibition. A value of 0 means no net growth occurred over the course of the experiment. A value of -40 indicates 40% of cells at the beginning of the experiment died by the end of the experiment. A value of -100 means all cells are dead at the end of the experiment.
NCI-60 Human Tumor Cell Lines Screen was performed using the standard one-dose NCI protocol, which is described in more detail at https://dtp.cancer.gov/discovery_development/nci-60/default.htm.
Compounds with GIPRCNT values below 10 were considered active. Activity score was based on GIPRCNT using the following formula: […]
Score is 0 for GIPRCNT values of 100 or above, 50 for GIPRCNT values of 0, and 100 for GIPRCNT values of -100.
On to `CC1(C)OB(c2ccc(Cn3cc(F)c(=O)[nH]c3=O)cc2)OC1(C)C`, for which the growth was 104% (inactive).

Staying with this assay, now noted: 10 µM unless noted.
As for `Nc1cc(-c2cccc(OC(F)(F)F)c2)nc2ccc(N3CCCC3)cc12`, the growth is -31.7% (active) and 2.5% (active) and -33.8% (active).
In the case of `O=C(Nc1ccc([N+](=O)[O-])cc1Cl)c1cc(Cl)ccc1O`, the growth was -23.1% (active) and -28.9% (active).
With `CC(C)Oc1ccc2cc(-c3nn(CC4CCNCC4)c4ncnc(N)c34)ccc2c1`, the growth was 77.7% (inactive) and -13.5% (active).
With `O=C1c2ccccc2C(=O)c2c(NCCNCCO)ccc(NCCNCCO)c21`, the growth is 36.6% (inactive) and 41.1% (inactive).
Take `CCOC(=O)C(CNc1ccccc1)C(=O)OCC`: the growth was 102% (inactive).
For `O=C(CCc1ccc(O)cc1)N/N=C/c1cc(Br)ccc1O`, the growth is 50.1% (inactive).
As to `Cc1ccc(S(=O)(=O)NCN2C(=O)c3ccccc3C2=O)cc1`, the growth was 99.4% (inactive).
For the compound `Cc1cc(-c2ccc(NS(=O)(=O)c3ccccc3)c(C)c2)ccc1NS(=O)(=O)c1ccccc1`, the growth is 100% (inactive) and 110% (inactive).
On to `O=[N+]([O-])c1ccccc1N(S(=O)(=O)c1ccccc1)S(=O)(=O)c1ccccc1`, for which the growth is 101% (inactive) and 106% (inactive).
For `COc1cc2nc(N3CCC[C@@H](NC(=O)C4COc5ccccc5O4)C3)nc(N)c2cc1OC` (stereo not given in full), the growth is 104% (inactive) and 98.3% (inactive).
For the compound `CC1=C(/C=C/C(C)=C/C=C/C(C)=C/C=N/NC(=S)NC(=S)N/N=C/C=C(C)/C=C/C=C(C)/C=C/C2=C(C)CCCC2(C)C)C(C)(C)CCC1`, the growth was 57.1% (inactive) and 12.3% (inactive).
Turning to `O=C(O)c1cc(C(=O)O)cc([N+](=O)[O-])c1`, the growth is 110% (inactive).
Turning to `C#CCN(C)Cc1ccccc1`, the growth was 103% (inactive) and 97.7% (inactive).
Consider `Nc1n[nH]c(=S)n1-c1ccc(Cl)cc1`, for which the growth is 108% (inactive).
In the case of `CCN(CC)CCCC(C)N(Cc1ccccc1)CC(O)c1ccc(Cl)cc1` (stereo not given), the growth was 101% (inactive).
In the case of `COc1cc(C(=O)N/N=C/c2ccc(N(C)C)cc2)cc(OC)c1OC`, the growth is 12% (inactive).
Take `Cc1ncsc1CCO`: the growth was 101% (inactive) and 109% (inactive).
Consider `CC(=O)Nc1cccc2c1CCCC2`, for which the growth was 99.8% (inactive) and 95.3% (inactive).
For the compound `Nc1nc2ncc(CNc3ccc(C(=O)N[C@@H](CCc4nn[nH]n4)C(=O)O)cc3)nc2c(=O)[nH]1`, the growth was 99.2% (inactive) and 104% (inactive).
Regarding `OCCN1CCN(CCO)CC1`, the growth is 102% (inactive) and 95.7% (inactive) and 107% (inactive).
Consider `CCN(CC)CCNc1cc(-c2cccc(OC(F)(F)F)c2)nc2ccc(N3CCCC3)cc12`, for which the growth was 23.8% (inactive) and -45.2% (active) and -4.48% (active).
On to `COc1ccccc1/C=N\N=C(N/N=C/c1ccccc1OC)N/N=C/c1ccccc1OC`, for which the growth was 33.7% (inactive) and 26.8% (inactive).
On to `CCN(CC)CCCC(CNc1ccnc2cc(Cl)ccc12)c1ccc(Cl)cc1` (stereo not given), for which the growth is -76.8% (active) and -93.6% (active).
For `O=C(N/N=C/c1ccccc1)N/N=C/c1ccccc1`, the growth is 101% (inactive) and 96.3% (inactive).
For the compound `CC(C)Cc1ccc(C(C)C(=O)NCc2ccc(Cn3c(=O)sn(CCCCl)c3=O)cc2)cc1` (stereo not given), the growth was 95.7% (inactive) and -44.7% (active).
On to `O=C(O)C1C2C=CC(C2)C1C(=O)O` (stereo not given), for which the growth was 117% (inactive) and 46.1% (inactive) and 107% (inactive).
In the case of `O=C(Nc1cccc(-n2ccc3c(NC(=O)c4ccccc4)nccc32)c1)c1ccc(Cl)c(C(F)(F)F)c1`, the growth is -27.9% (active) and 64.4% (inactive).
As to `COc1ccc2cc3[n+](cc2c1OC)CCc1cc2c(cc1-3)OCO2`, the growth is 56% (inactive) and 96.8% (inactive).
With `OCCN1CCN(CCCN2c3ccccc3Sc3ccc(Cl)cc32)CC1`, the growth was 15.2% (inactive) and 70.6% (inactive).
With `CO/N=C/C=C\C(=O)N/C=C/C[C@H]1/C=C/[C@H](O)/C=C\C=C\c2cccc(O)c2C(=O)O1`, the growth is 59.3% (inactive) and 29.1% (inactive).
For the compound `CC(/C=N/N1C(=O)c2ccccc2C1=O)c1ccccc1` (stereo not given), the growth was 106% (inactive).
Consider `Cc1ccc(S(=O)(=O)Nc2ccc3cc([N+](=O)[O-])ccc3c2[N+](=O)[O-])cc1`, for which the growth is 73.9% (inactive) and 95.8% (inactive).
`CC1=C(/C=C/C(C)=C/C=C/C(C)=C/C(=O)O)C(C)(C)CCC1`: the growth was 108% (inactive) and 111% (inactive) and 105% (inactive).
Consider `CC(=O)Nc1ccc2cc3ccc(NC(C)=O)cc3nc2c1`, for which the growth is 77.1% (inactive).
Regarding `O=C(O)CCCCc1ccc([N+](=O)[O-])cc1`, the growth was 106% (inactive) and 94.9% (inactive).
`CC(O)(CC(=O)CC(=O)c1ccccc1)c1ccccc1` (stereo not given): the growth was 101% (inactive) and 92.8% (inactive).
For the compound `c1ccc(N(c2ccccc2)c2ccccc2)cc1`, the growth was 111% (inactive).
Same read-out and setting: the value for `CN(C)c1ccc(C(=C2C=CC(=[N+](C)C)C=C2)c2ccccc2Cl)cc1` was -92.3% (active) and -98.8% (active).

Staying with this assay, now noted: 50 µM.
With `CC1(C)OB(c2ccc(Cn3cc(F)c(=O)[nH]c3=O)cc2)OC1(C)C`, the growth was 74.4% (inactive).
